The record followed here is the supplement of paper PMC9801561.

± gives the standard deviation of the averaged measurements.

One assay concerns Escherichia coli Nissle 1917. Kind of assay: area under OmniLog respiration curve over 48 h (OmniLog units x h); higher = more growth / nutrient utilisation; extreme values may be limits of the assay. As to conditions: nutrient role: C-Source, amino acid; incubation: 48 h, 37 °C.
`O=C(O)[C@@H]1C[C@@H](O)CN1` [Hydroxy-L-Proline]: the “area under OmniLog respiration curve” value turned out to be 94.1 ± 78. On the same count and under the same terms, the figure for `N[C@@H](Cc1c[nH]cn1)C(=O)O` [L-Histidine] is 4.72; for `CC(C)[C@H](N)C(=O)O` [L-Valine] it is 5.38 ± 1.1; for `NCCCC[C@H](N)C(=O)O` [L-Lysine] it is 10.5 ± 10.

The assay is the same for the next values; noted with them: nutrient role: C-Source, carbohydrate; incubation: 48 h, 37 °C.
For `OC[C@@H](O)[C@@H](O[C@@H]1O[C@H](CO)[C@H](O)[C@H](O)[C@H]1O)[C@H](O)[C@@H](O)CO` [D-Lactitol], the “area under OmniLog respiration curve” value was determined as 5600 ± 540.

As to `O=C[C@H](O)[C@H](O)[C@@H](O)CO` [L-Lyxose], the “area under OmniLog respiration curve” value was found to be 2670 ± 880. As to `CO[C@H]1O[C@H](CO)[C@@H](O)[C@H](O)[C@H]1O` [a-Methyl-D-Glucoside], the “area under OmniLog respiration curve” value was 4.72. Still for that read-out and setting: under `OCC1(O)OC[C@@H](O)[C@@H](O)[C@H]1O` (stereo partly drawn) [D-Psicose] stands 3500 ± 700; under `OC[C@H]1OC(O)[C@@H](O)[C@@H](O)[C@@H]1O` (stereo partly drawn) [D-Mannose], 8430 ± 440; under `OC[C@H]1O[C@@](CO)(O[C@H]2O[C@H](CO)[C@@H](O)[C@H](O)[C@H]2O)[C@@H](O[C@H]2O[C@H](CO)[C@@H](O)[C@H](O)[C@H]2O)[C@@H]1O` [D-Melezitose], 106 ± 150. Take `O=C[C@@H](O)[C@H](O[C@@H]1O[C@H](CO)[C@H](O)[C@H](O)[C@H]1O)[C@H](O)CO` [3-O-b-D-Galactopyranosyl-D-Arabinose]: the “area under OmniLog respiration curve” value was determined as 8530 ± 550. Same read-out and setting: the figure for `C[C@@H]1OC(O)[C@H](O)[C@H](O)[C@H]1O` (stereo partly drawn) [L-Rhamnose] is 6960 ± 610; for `O=P(O)(O)O[C@H]1O[C@H](CO)[C@@H](O)[C@H](O)[C@H]1O` [D-Glucose-1-Phosphate] it is 8850 ± 750. Still for that read-out and setting: the figure for `OCC(O)CO` [Glycerol] is 7310 ± 730.

The assay is the same for the next values; noted with them: nutrient role: C-Source, carboxylic acid; incubation: 48 h, 37 °C.
Take `CC(=O)CC(=O)O` [Acetoacetic acid]: the “area under OmniLog respiration curve” value is 784 ± 630.

Regarding `C[N+](C)(C)CC(O)CC(=O)[O-]` (racemic) [D,L-Carnitine], the “area under OmniLog respiration curve” value amounted to 5.03 ± 0.54.

Take `O=C(O)CCC(=O)O` [Succinic acid]: the “area under OmniLog respiration curve” value turned out to be 9020 ± 680. Turning to `COC(=O)CCC(=O)O` [Mono-Methylsuccinate], the “area under OmniLog respiration curve” value is 1170 ± 950.

As for `CC(=O)C(=O)O` [Pyruvic acid], the “area under OmniLog respiration curve” value was found to be 9610 ± 520. With `O=C(O)[C@]1(O)C[C@@H](O)[C@@H](O)[C@H](O)C1` [Quinic acid], the “area under OmniLog respiration curve” value was 4.72.

In the case of `O=C(O)[C@@H](O)[C@@H](O)[C@H](O)[C@@H](O)C(=O)O` [D-Saccharic acid], the “area under OmniLog respiration curve” value was found to be 9150 ± 780. Still for that read-out and setting: under `O=C(O)CO` [Glycolic acid] stands 7210 ± 370; under `CC(O)(CC(=O)O)C(=O)O` (stereo not drawn) [Citramalic acid], 4.72.
